The nature of assay [1]: ATG_AP_2_CIS: Attagene CIS-FACTORIAL HepG2 Assay for human Activator Protein 2 (AP-2) (AID 2282932). Particulars: HepG2 AP-2 cis-reporter, Attagene transcription factor profiling; actives raise or lower the signal. The method, boiled down:
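Assay in transfected HepG2 with promoter-regulated reporters, 24 h incubation after dosing. Signal is reporter mRNA fluorescence (RT-PCR, capillary electrophoresis), analysed for both increases and decreases relative to DMSO controls.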

Assay [2] addresses Transcription factor E2F1 (Homo sapiens) (UniProt Q01094). Briefly: ATG_E2F_CIS: Attagene CIS-FACTORIAL HepG2 Assay for human E2F Transcription Factor 1 (AID 2282935). Particulars: HepG2 Attagene cis-reporter, E2F reporter RNA transcripts; actives raise or lower the signal. The method, boiled down: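 In this cis-factorial format, endogenous factor activity drives transfected reporters in HepG2; transcripts collected at 24 h are quantified by fluorescence after RT-PCR and capillary separation.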

Assay [3] can be described thus: ATG_M_61_CIS: Attagene CIS-FACTORIAL HepG2 Assay for M61 Transcription Factor (Internal Marker) (AID 2282937). Particulars: HepG2 Attagene CIS-FACTORIAL M61 internal marker reporter; actives raise or lower the signal. The method, boiled down:
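Readout is reporter mRNA by RT-PCR, fluorescent primer extension and capillary electrophoresis, with gain or loss fitted relative to DMSO. Transfected HepG2 cells carrying endogenous-TF-driven cis reporters were exposed to chemicals for 24 hours.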

Assay [4] in a line: ATG_EGR_CIS: Attagene CIS-FACTORIAL HepG2 Assay for human Early Growth Response 1 (EGR1) (AID 2282938). Particulars: HepG2 Attagene CIS-FACTORIAL EGR reporter mRNA; actives raise or lower the signal. The method, boiled down:
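After 24 h compound exposure, RNA from reporter-transfected HepG2 cells was reverse-transcribed, PCR-amplified, fluorescently labelled and resolved by capillary electrophoresis. EGR1 reporter transcript changes, up or down, were fitted against DMSO, reflecting endogenous transcription-factor activity.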

The nature of assay [5]: ATG_Ets_CIS: Attagene CIS-FACTORIAL HepG2 Assay for human Erythroblast Transformation Specific (ETS) (AID 2282941). Particulars: HepG2 ETS cis-reporter transcription, actives raise or lower the signal. The method, boiled down: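 Endogenous transcription factor activity read as reporter mRNA via RT-PCR and capillary electrophoresis, with gain or loss fitted bidirectionally against DMSO. Human HepG2 liver cells, transiently transfected CIS reporter constructs, 24 h exposure.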

A short description of assay [6]: ATG_FoxO_CIS: Attagene CIS-FACTORIAL HepG2 Assay for human Forkhead box O (FoxO) (AID 2282943). The following applies: HepG2 Attagene cis-reporter, FoxO element, mRNA; actives raise or lower the signal. The method, boiled down:
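24 h chemical exposure, HepG2 with transient cis-MRTU transfection. RNA extraction, oligo(dT) RT, reporter-specific PCR, primer-extension labelling, HpaI digestion, CE fragment analysis; bidirectional fit, DMSO baseline.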

The target of assay [7] is Hypoxia-inducible factor 1-alpha (Homo sapiens) (UniProt Q16665). Briefly: ATG_HIF1a_CIS: Attagene CIS-FACTORIAL HepG2 Assay for human Hypoxia Inducible Factor 1 (HIF1A) (AID 2282951). The following applies: HepG2 Attagene cis-factorial HIF1a reporter transcription; actives raise or lower the signal. The method, boiled down: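 Activity is fitted in both directions relative to DMSO. Reporter transcripts are read by RT-PCR, fluorescent primer extension and capillary electrophoresis after 24 h chemical treatment. The cells are HepG2 carrying transiently transfected cis-element-driven reporter units responding to endogenous factors.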

A short description of assay [8]: ATG_TGFb_CIS: Attagene CIS-FACTORIAL HepG2 Assay for human Transforming Growth Factor (TGF) (AID 2282967). The following applies: HepG2 Attagene CIS TGFb reporter, mRNA transcription; actives raise or lower the signal. The method, boiled down:
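HepG2 cells transiently transfected with cis-promoter-driven multiplexed reporter units; 24 h compound exposure. Reporter mRNA measured by RT-PCR, 6-FAM labeling, HpaI digestion and capillary electrophoresis; bidirectional fit versus DMSO baseline.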

Assay [9] in a line: ATG_VDRE_CIS: Attagene CIS-FACTORIAL HepG2 Assay for human Vitamin D Receptor Element (VDRE) (AID 2282968). Particulars: HepG2 VDRE cis-reporter transcription, actives raise or lower the signal. The method, boiled down: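 Transfected HepG2 reporter cells, chemical treatment 24 h. RNA isolated, cDNA amplified with reporter-specific primers, products analysed by capillary electrophoresis. Endpoint fitted in both directions versus DMSO.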

The target in assay [10] is Transcriptional activator Myb (Homo sapiens) (UniProt P10242). As to the kind of experiment: ATG_Myb_CIS: Attagene CIS-FACTORIAL HepG2 Assay for human Myeloblastosis (Myb) Proto-Oncogene Transcription Factor (AID 2282986). Particulars: HepG2 Attagene CIS-FACTORIAL Myb reporter transcription; actives raise or lower the signal. The method, boiled down:
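Reporter mRNA is quantified by RT-PCR and capillary electrophoresis 24 h after dosing HepG2 cells transfected with cis-regulated reporter units, which track endogenous transcription factor activity. Gain and loss of signal are fitted versus DMSO baseline.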

For assay [11], the target named is Nuclear respiratory factor 1 (Homo sapiens) (UniProt Q16656). Briefly: ATG_NRF1_CIS: Attagene CIS-FACTORIAL HepG2 Assay for human Nuclear Respiratory Factor 1 (NRF1) Orphan Gene (AID 2282987). Particulars: HepG2 NRF1 cis-element reporter, Attagene multiplex; actives raise or lower the signal. The method, boiled down: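 Endogenous NRF1-driven reporter transcription in transfected HepG2 cells after 24 h treatment. Readout: RT-PCR products, 6-FAM labelled and resolved by capillary electrophoresis; changes fitted both directions relative to DMSO.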

Assay [12] can be described thus: ATG_NFI_CIS: Attagene CIS-FACTORIAL HepG2 Assay for human Nuclear Factor I (NFI) (AID 2282989). The following applies: HepG2 cis-regulatory reporter, NFI response element transcription; actives raise or lower the signal. The method, boiled down:
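HepG2 cells transiently transfected with cis-element-driven multiplexed reporter transcription units, dosed for 24 h. Reporter mRNA quantified by RT-PCR, fluorescent labelling, HpaI digestion and capillary electrophoresis; bidirectional fit versus DMSO baseline.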

The target of assay [13] is Cellular tumor antigen p53 (Homo sapiens) (UniProt P04637). Briefly: ATG_p53_CIS: Attagene CIS-FACTORIAL HepG2 Assay for human p53 Transcription Factor (AID 2282994). The following applies: HepG2 p53 cis-element reporter, Attagene mRNA; actives raise or lower the signal. The method, boiled down:
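Endogenous p53 activity read in transiently transfected HepG2 from a cis-element-driven reporter transcript after 24 h exposure. RNA reverse-transcribed, PCR-amplified, fluorescently labelled and sized by capillary electrophoresis; gain or loss fitted against DMSO baseline.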

Assay [14] is described as follows: ATG_XTT_Cytotoxicity: Cytotoxicity Assessment in the Attagene TRANS-FACTORIAL HepG2 Assay (AID 2283584; active = hit-call score of the fitted dose curve at least 0.9, where 1 is the maximum). The method, boiled down:
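24 h chemical exposure of reporter-transfected HepG2; XTT signal loss vs DMSO indicates cytotoxicity.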

For assay [15], the target named is Cellular tumor antigen p53 (Homo sapiens) (UniProt P04637). As to the kind of experiment: TOX21_p53_BLA_p2_ratio: Tox21 HCT-116 p53 Agonism Beta-lactamase Assay, Ratio, Phase 2 (AID 2283592; active = hit-call score of the fitted dose curve at least 0.9, where 1 is the maximum). The method, boiled down: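 DMSO-normalized, positive-direction endpoint derived from the 460 nm/530 nm FRET ratio in HCT116 p53 beta-lactamase reporter cells exposed 16 h at 37C and loaded with CCF4-AM for 2 h.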

The target in assay [16] is Hepatocyte nuclear factor 3-beta (Homo sapiens) (UniProt Q9Y261). Briefly: ATG_FoxA2_CIS: Attagene CIS-FACTORIAL HepG2 Assay for human Forkhead box A2 (FOXA2) (AID 2282942). Particulars: HepG2 cis-reporter transcription factor activity, 24 h; actives raise or lower the signal. The method, boiled down:
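Endogenous transcription factor activity is captured via cis-element-driven reporter transcripts in transfected HepG2. Total RNA taken at 24 h post-dosing; labelled RT-PCR products resolved by capillary electrophoresis. Gain or loss fitted versus DMSO.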

Assay [17] is described as follows: ATG_RORE_CIS: Attagene CIS-FACTORIAL HepG2 Assay for human RAR-related Orphan Receptor Element (RORE) (AID 2282959). The following applies: HepG2 Attagene cis-factorial RORE reporter, mRNA; actives raise or lower the signal. The method, boiled down:
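RORE reporter transcripts reflecting endogenous factor activity were read after 24 h compound exposure of transfected HepG2 cells, using reverse transcription, PCR, fluorescent labelling and capillary electrophoresis sizing. Gain or loss fitted against DMSO.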

Assay [18] addresses X-box-binding protein 1 (Homo sapiens) (UniProt P17861). Briefly: ATG_Xbp1_CIS: Attagene CIS-FACTORIAL HepG2 Assay for human X-box Binding Protein 1 (XBP1) (AID 2282972). Particulars: HepG2 XBP1 cis-element reporter, Attagene multiplex; actives raise or lower the signal. The method, boiled down: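 Reporter transcripts were quantified by RT-PCR with fluorescent primer extension and capillary electrophoresis after 24 h chemical exposure. Cells: transiently transfected HepG2 carrying cis-regulated reporter constructs; data fitted bidirectionally relative to DMSO.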

The target in assay [19] is Myc proto-oncogene protein (Homo sapiens) (UniProt P01106). Briefly: ATG_Myc_CIS: Attagene CIS-FACTORIAL HepG2 Assay for human Myelocytomatosis (Myc) Proto-Oncogene Transcription Factor (AID 2282990). The following applies: HepG2, Attagene cis-reporter transcription factor activity; actives raise or lower the signal. The method, boiled down:
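DMSO-normalised, bidirectionally fitted reporter mRNA signal. HepG2 cells transfected with cis reporter constructs, treated 24 h; transcripts detected by RT-PCR, 6-FAM primer extension and CE.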

Assay [20] concerns the target Nuclear receptor subfamily 1 group I member 2 (Homo sapiens) (UniProt O75469). Briefly: ATG_PXR_TRANS: Attagene TRANS-FACTORIAL HepG2 Assay for human Pregnane X Receptor (PXR) (AID 2283008; active = hit-call score of the fitted dose curve at least 0.9, where 1 is the maximum). The method, boiled down:
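Transactivation by exogenous PXR–GAL4 fusion measured as reporter transcript induction after 24 h compound treatment of transfected human HepG2 cells. Read-out via RT-PCR and capillary electrophoresis of labelled fragments, fitted upward relative to DMSO.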

Records with an inconclusive call do not appear. Where a structure was tested more than once in an assay, its records may differ in their call. Activity calls are given as the source filed them. The calls were made as follows, unless noted: active = hit-call score of the fitted dose curve at least 0.9, where 1 is the maximum; inactive = score below 0.9.

Sequence of Cellular tumor antigen p53 (Homo sapiens) (P04637 whole entry, looked up): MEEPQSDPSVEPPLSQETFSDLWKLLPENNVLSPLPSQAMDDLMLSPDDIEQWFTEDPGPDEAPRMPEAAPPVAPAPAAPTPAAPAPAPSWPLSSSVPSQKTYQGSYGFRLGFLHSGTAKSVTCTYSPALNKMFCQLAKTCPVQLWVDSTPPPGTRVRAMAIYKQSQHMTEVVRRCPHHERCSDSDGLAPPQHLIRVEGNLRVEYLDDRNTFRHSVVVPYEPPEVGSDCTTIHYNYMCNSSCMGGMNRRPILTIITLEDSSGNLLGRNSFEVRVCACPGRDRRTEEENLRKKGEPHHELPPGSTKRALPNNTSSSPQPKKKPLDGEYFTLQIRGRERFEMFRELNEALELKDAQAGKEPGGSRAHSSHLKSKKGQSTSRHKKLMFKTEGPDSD
Sequence of Hepatocyte nuclear factor 3-beta (Homo sapiens) (Q9Y261 whole entry, looked up): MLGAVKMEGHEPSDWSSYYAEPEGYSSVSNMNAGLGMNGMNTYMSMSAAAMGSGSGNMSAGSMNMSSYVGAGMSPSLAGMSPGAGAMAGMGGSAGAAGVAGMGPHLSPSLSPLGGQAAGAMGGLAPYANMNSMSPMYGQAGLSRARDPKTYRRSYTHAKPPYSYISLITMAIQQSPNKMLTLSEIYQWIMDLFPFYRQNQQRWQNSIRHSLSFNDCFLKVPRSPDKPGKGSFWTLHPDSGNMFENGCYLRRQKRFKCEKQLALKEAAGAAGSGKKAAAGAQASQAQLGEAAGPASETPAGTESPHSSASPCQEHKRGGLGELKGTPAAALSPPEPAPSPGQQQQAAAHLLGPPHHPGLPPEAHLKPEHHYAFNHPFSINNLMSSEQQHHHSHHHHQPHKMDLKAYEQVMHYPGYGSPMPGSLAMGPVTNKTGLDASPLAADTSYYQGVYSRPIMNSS
Sequence of Hypoxia-inducible factor 1-alpha (Homo sapiens) (Q16665 whole entry, looked up): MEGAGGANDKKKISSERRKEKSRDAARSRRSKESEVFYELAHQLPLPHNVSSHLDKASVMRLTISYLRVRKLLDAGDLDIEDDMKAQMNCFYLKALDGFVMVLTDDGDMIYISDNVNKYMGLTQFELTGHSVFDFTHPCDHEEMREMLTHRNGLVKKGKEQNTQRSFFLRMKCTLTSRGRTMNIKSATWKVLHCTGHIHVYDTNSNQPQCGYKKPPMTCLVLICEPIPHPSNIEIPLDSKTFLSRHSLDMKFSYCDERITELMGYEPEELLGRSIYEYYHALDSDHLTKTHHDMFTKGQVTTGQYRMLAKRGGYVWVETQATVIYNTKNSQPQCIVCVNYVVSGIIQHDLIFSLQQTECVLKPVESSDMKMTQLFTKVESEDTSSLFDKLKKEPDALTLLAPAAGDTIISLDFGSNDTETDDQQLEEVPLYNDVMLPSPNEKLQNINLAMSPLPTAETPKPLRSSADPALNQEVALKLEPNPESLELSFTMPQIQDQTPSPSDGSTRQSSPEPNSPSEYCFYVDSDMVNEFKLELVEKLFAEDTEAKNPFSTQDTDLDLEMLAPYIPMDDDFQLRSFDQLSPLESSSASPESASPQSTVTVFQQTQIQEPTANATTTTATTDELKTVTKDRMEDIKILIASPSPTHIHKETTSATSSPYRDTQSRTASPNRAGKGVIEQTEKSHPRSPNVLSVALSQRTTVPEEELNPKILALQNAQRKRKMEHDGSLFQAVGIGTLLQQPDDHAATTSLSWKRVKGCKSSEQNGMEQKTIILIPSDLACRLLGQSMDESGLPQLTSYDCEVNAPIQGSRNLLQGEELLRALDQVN
Sequence of Transcription factor E2F1 (Homo sapiens) (Q01094 whole entry, looked up): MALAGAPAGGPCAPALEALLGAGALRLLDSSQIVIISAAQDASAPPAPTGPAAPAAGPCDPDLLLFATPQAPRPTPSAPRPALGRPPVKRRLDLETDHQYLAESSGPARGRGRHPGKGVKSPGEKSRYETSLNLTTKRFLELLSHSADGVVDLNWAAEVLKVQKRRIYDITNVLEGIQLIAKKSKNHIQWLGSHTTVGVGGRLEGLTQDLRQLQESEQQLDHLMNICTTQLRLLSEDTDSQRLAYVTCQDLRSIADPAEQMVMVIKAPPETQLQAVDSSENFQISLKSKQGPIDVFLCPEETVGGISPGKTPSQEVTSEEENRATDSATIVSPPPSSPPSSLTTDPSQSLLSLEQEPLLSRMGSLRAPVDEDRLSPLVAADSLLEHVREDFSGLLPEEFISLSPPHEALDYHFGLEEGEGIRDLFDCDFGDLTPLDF
Sequence of Nuclear respiratory factor 1 (Homo sapiens) (Q16656 whole entry, looked up): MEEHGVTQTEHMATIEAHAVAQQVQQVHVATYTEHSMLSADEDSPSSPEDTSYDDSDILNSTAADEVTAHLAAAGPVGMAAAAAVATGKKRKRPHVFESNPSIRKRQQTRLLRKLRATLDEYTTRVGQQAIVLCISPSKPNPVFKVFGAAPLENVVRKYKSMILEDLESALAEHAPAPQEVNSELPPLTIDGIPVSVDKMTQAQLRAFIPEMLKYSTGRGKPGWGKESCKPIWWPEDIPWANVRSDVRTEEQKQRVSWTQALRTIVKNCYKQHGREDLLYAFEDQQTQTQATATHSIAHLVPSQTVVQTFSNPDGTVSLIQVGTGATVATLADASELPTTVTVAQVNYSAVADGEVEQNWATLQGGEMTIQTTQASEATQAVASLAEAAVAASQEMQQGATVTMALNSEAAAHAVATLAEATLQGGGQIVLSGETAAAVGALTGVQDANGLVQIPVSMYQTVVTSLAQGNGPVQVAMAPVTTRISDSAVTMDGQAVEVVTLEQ
Sequence of Transcriptional activator Myb (Homo sapiens) (P10242 whole entry, looked up): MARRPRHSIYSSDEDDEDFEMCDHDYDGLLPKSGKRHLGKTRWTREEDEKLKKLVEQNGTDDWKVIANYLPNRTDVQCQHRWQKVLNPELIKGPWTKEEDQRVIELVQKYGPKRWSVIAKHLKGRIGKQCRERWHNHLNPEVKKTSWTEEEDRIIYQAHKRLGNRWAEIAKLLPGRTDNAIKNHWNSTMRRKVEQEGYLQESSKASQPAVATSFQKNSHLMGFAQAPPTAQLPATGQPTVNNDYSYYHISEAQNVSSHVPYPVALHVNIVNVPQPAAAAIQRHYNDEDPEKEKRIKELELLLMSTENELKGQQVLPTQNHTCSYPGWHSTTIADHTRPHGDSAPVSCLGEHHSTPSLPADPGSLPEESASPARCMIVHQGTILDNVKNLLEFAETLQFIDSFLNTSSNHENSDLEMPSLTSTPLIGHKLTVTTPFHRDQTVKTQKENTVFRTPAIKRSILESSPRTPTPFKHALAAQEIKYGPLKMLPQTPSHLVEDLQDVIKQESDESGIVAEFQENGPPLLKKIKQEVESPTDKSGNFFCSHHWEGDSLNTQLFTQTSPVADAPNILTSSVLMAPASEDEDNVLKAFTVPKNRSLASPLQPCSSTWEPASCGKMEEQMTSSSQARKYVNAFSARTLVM
Sequence of Nuclear receptor subfamily 1 group I member 2 (Homo sapiens) (O75469 whole entry, looked up, the tested form may be a part): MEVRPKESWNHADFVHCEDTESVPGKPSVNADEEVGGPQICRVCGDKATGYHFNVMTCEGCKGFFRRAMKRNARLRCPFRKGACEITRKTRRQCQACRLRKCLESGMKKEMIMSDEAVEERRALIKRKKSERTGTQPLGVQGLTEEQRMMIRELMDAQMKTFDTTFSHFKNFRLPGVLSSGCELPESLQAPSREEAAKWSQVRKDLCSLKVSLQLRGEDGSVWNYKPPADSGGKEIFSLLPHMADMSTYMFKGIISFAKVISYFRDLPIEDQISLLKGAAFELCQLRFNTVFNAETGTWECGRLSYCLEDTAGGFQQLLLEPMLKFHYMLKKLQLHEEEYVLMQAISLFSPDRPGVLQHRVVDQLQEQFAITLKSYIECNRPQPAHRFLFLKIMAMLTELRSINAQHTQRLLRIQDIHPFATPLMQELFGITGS
Sequence of X-box-binding protein 1 (Homo sapiens) (P17861 whole entry, looked up): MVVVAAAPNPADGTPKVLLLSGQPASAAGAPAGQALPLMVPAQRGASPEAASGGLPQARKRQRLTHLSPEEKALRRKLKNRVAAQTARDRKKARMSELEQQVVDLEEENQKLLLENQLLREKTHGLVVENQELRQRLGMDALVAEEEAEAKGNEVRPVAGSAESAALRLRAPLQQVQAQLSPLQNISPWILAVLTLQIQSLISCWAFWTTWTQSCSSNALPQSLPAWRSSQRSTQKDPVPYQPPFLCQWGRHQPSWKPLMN
Sequence of Myc proto-oncogene protein (Homo sapiens) (P01106 whole entry, looked up): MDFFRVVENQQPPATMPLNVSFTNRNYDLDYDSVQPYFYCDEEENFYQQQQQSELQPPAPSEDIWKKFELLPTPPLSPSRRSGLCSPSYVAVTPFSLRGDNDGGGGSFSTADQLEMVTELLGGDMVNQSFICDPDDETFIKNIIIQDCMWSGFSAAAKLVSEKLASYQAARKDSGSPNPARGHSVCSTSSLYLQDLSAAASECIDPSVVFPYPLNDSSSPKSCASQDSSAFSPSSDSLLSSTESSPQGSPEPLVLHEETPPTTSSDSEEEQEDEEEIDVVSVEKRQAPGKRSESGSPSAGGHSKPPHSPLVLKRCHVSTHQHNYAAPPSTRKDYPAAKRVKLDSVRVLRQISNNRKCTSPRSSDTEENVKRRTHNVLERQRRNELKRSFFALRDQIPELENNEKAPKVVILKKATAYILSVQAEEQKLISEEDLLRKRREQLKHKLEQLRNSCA

As a reminder, the AC50 is the concentration giving half of the maximal activity seen. In the case of `CC(C)(C)NC(=O)[C@@H]1CN(Cc2cccnc2)CCN1C[C@@H](O)C[C@@H](Cc1ccccc1)C(=O)N[C@H]1c2ccccc2C[C@H]1O`, the call in assay [1], in [2], in assay [3], in [4], in [5] and in assay [6] was inactive. Besides, the compound was called inactive in assay [7], in assay [8], in assay [9], in assay [10], in [11] and in assay [12]. The outcome in assay [13], in assay [14] and in assay [15] was inactive. The AC50 in [15] is 40.8 µM (active).

`CCCN[C@H]1CCc2nc(N)sc2C1`: the call in assay [1], in [2], in assay [3], in [4], in assay [5] and in assay [16] was inactive. The outcome in [6], in assay [7], in assay [17], in assay [8], in assay [9] and in assay [18] was inactive. For the same compound, the compound was called inactive in [10], in assay [11], in assay [12], in assay [19], in assay [13] and in assay [15].

With `C=C1CC[C@H]2C[C@@H]1C2(C)C`, the call in assay [1], in assay [2], in [3], in [4], in assay [5] and in assay [16] was inactive. The compound was classed as inactive in assay [7], in [17], in assay [8], in assay [9], in assay [10] and in [11]. For the same compound, the compound was called inactive in assay [12], in assay [19] and in [14]. Moreover, in assay [20], the AC50 is 10.4 µM (active).

As to `CC1(C)S[C@@H]2[C@H](NC(=O)[C@H](N)c3ccccc3)C(=O)N2[C@H]1C(=O)O`, the compound was called inactive in assay [1], in assay [2], in assay [16], in [17], in [8] and in [18]. Further, the result in assay [10], in assay [11], in assay [12], in assay [13], in [20] and in assay [14] was inactive. Moreover, in assay [15], the result was inactive.

Source of the values: PubChem BioAssay (EPA / NIEHS).
